In PubChem BioAssay AID2685 (National Center for Advancing Translational Sciences (NCATS), 2010) one finds Potency and cell number change data, which are given here for 48 compounds.

SMILES strings stand for the structures. The whole screen tested about 320,000 compounds, of which about 2,100 (0.66%) were called active. Inconclusive results (about 53%) are left out. Calls come from the whole dose curve; as a rule, active = well fitted inhibition curve with a large enough effect in the signal ratio, with a control signal flat (not every such curve was filed as active); inconclusive = small, poorly fitted or top-dose-only effect, or effect the other way, or a change in a side signal; inactive = flat fitted curve, though single readings scatter; the % refers to the signal ratio. The entries come from a sample that favours actives as a whole.
Potency is the fitted concentration of half-maximal effect.

The nature of this assay: qHTS Assay for Lipid Storage Modulators in Drosophila S3 Cells.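 For cell number change: cells counted by Cell Tracker Red CMTPX staining in the red channel.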 Particulars: BODIPY lipid droplet fluorescence, 18-24 h, cells fed with added oleic acid; cell number change: measured here: cell count max response; series mostly up to 46.1 µM. The procedure, abridged: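 Drosophila S3 cells loaded with oleic acid (400 uM, as added) and compounds at several concentrations; lipid droplets imaged by 488-nm laser-scanning cytometry, 500–530 nm intensity and object ratio to cell channel. Percent activity normalized to 20 uM Triacsin C.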
Background: Quantitative high-throughput screening tests each substance at several concentrations.
For `Cc1ccc(-n2c(SCC(=O)NNC(=S)Nc3ccccc3)nc3ccccc3c2=O)cc1`, the Potency entry was “inactive” and the cell number change worked out at 9.73%.
The corresponding values for `Cc1cc(=O)oc2cc(OCC(=O)OCC(=O)N(C)C3CCS(=O)(=O)C3)ccc12` (configuration not stated) are “inactive” and 7.81%.
With `O=C1c2ccccc2C(=O)N1CCCOc1ccccc1`, the Potency entry was “inactive” and the cell number change came to -1.01%.
Regarding `O=C(Nc1ccc(Cl)c(Cl)c1)Nc1ccon1`, the Potency was 10 µM (active).
With `CCOC(=O)C1CCCN(S(=O)(=O)c2ccc(Br)s2)C1` (configuration not stated), the Potency result is “inactive” and the cell number change was -14.8%.
For `Cc1ccccc1NC(=O)CN(C)S(=O)(=O)c1ccc2c(c1)n(C)c(=O)c(=O)n2C`, in that order: 18.4 µM (active) and 13.4%.
The corresponding values for `CC(NC(=O)CSc1n[nH]c(=O)n1C1CC1)C12CC3CC(CC(C3)C1)C2` (configuration not stated) are “inactive” and 7.42%.
For `Cc1csc(NC(=O)CSc2ncnc3ccccc23)n1`, in that order: “inactive” and -0.862%.
As to `COC(=O)c1ccc(COc2ccc(C=O)cc2)o1`, the Potency result was “inactive” and the cell number change is -4.2%.
For `Cc1ccc(N(CC(O)CN2CCCCC2)S(=O)(=O)c2ccccc2)cc1` (configuration not stated), in that order: “inactive” and -15.7%.
Consider `Cc1ccc2nc(-c3cccc(S(=O)(=O)N4CC(C)OC(C)C4)c3)cn2c1` (configuration not stated), for which the Potency is 16.4 µM (active) and the cell number change is -15.5%.
The corresponding values for `O=C(Cn1cnc2c(cnn2-c2ccccc2)c1=O)Nc1ccc(S(=O)(=O)N2CCOCC2)cc1` are “inactive” and -0.435%.
For `COC(=O)c1ccc(CNC(=O)CNC(=O)c2sc3ccccc3c2Cl)cc1`, the Potency entry is “inactive” and the cell number change was found to be 3.22%.
For the compound `Cn1nc(-c2ccc(C(=O)NCCO)cc2)c2ccccc2c1=O`, the Potency result was “inactive” and the cell number change stood at -4.78%.
As for `O=C(C1=C[C@@H](c2coc3ccccc3c2=O)C[C@@H](OCCCCO)O1)N1CCN(Cc2ccc3c(c2)OCO3)CC1`, the Potency entry was “inactive” and the cell number change worked out at -4.69%.
Consider `CCc1ccc2[nH]c3nc(SCC(=O)NCC4CCCO4)nnc3c2c1` (configuration not stated), for which the Potency entry is “inactive” and the cell number change was determined as 8.06%.
On to `CCn1nc(NS(=O)(=O)c2ccccc2)c2cc3cccc(C)c3nc21`, for which the Potency result was “inactive” and the cell number change was determined as -3.04%.
As for `COc1ccc(-n2nc(C(=O)NCC(=O)N3CCN(Cc4ccccc4)CC3)c3ccccc3c2=O)c(OC)c1`, the Potency entry was “inactive” and the cell number change is 10.3%.
Regarding `COc1ccc(C(=O)OCC(=O)NCCCc2ccccc2)c(OC)c1`, the Potency result was “inactive” and the cell number change came out at 26.9%.
The corresponding values for `O=C1Nc2c(c(=O)[nH]c(=O)n2-c2ccccc2F)C(C(F)(F)F)(C(F)(F)F)N1` are “inactive” and 12.5%.
The corresponding values for `O=C(N/N=C/c1ccco1)c1cc(C2CC2)nc2ccccc12` are “inactive” and -1.9%.
For the compound `Cc1ccc(C)c2[nH]c(=O)c(CCNC(=O)c3ccc(S(=O)(=O)N4CCCC4)cc3)cc12`, the Potency is 13 µM (active) and the cell number change worked out at -19%.
The corresponding values for `CCCCCCCNC(=O)C1(CC2CC(c3ccc(Cl)cc3)=NO2)CCNCC1` (configuration not stated) are “inactive” and -6.47%.
The corresponding values for `Cc1ccc(-c2c(C(=O)N/N=C/c3cccs3)nnn2-c2nonc2N)cc1` are “inactive” and -27.4%.
For `C[C@H](NC(=O)[C@H]1N2C(=O)c3ccccc3C2SC1(C)C)C(=O)N1CCCCC1` (some centres not stated), the Potency was 23.1 µM (active) and the cell number change was -4.2%.
For `COCC(=O)Nc1nc(-c2ccc(-c3ccccc3)cc2)cs1`, in that order: “inactive” and 7.77%.
The corresponding values for `CCN(CC)C(=O)Cn1cc(S(=O)(=O)Cc2cccc([N+](=O)[O-])c2)c2ccccc21` are “inactive” and 0.298%.
For `COc1ccc(NC(=O)c2ccccc2N2C(=O)C3C4C=CC(C5CC45)C3C2=O)c(OC)c1` (configuration not stated), in that order: “inactive” and -15.3%.
For `COc1ccc(N2CCN(C(=O)CSc3nc4ccccc4c(=O)[nH]3)CC2)cc1`, the Potency entry is “inactive” and the cell number change is -2.61%.
For the compound `COC(=O)C1=C(C)N(C)C(=O)NC1c1ccccc1` (configuration not stated), the Potency was 29.1 µM (active) and the cell number change is -9.2%.
Regarding `O=C1CSC(c2ccccc2)N1CC(O)c1ccc([N+](=O)[O-])cc1` (configuration not stated), the Potency entry was “inactive” and the cell number change was 14%.
Consider `CCC1=Nc2ccccc2-c2nnc(SC)nc2O1`, for which the Potency result is “inactive”.
Take `COc1ccccc1NS(=O)(=O)c1cccc(C(=O)N2CCN(C/C=C/c3ccccc3)CC2)c1`: the Potency result was “inactive” and the cell number change was determined as -3.91%.
The corresponding values for `O=C(CC(NC(=O)c1ccccc1Cl)c1ccccc1)NCCc1ccc(Cl)cc1` (configuration not stated) are “inactive” and 10.1%.
The corresponding values for `O=C(NC1CCCC1)C1CCC(=O)N1C1CCCCC1` (configuration not stated) are “inactive” and 1.84%.
For `Cc1cc(NC(=O)c2cc([N+](=O)[O-])cc([N+](=O)[O-])c2C)no1`, in that order: “inactive” and 11.7%.
With `CCCS(=O)(=O)c1nc(S(=O)(=O)c2ccc(C)cc2)c(N2CCN(C)CC2)s1`, the Potency entry is “inactive”.
With `Cc1ccccc1OCCCCCNCCO`, the Potency result is “inactive” and the cell number change came to 2.5%.
For `O=C(NCc1ccncc1)NC1CCCCC1`, in that order: “inactive” and 5.51%.
For `COCc1nnc(NS(=O)(=O)c2c(C)cc(C)cc2C)s1`, in that order: 18.4 µM (active) and -24.8%.
For `O=C(COc1ccc(Cl)cc1)N(Cc1ccco1)C1CCS(=O)(=O)C1` (configuration not stated), in that order: “inactive” and 5.12%.
On to `CN(C)c1ccc(/C=C/C(=O)c2ccc3c(c2)OCCO3)cc1[N+](=O)[O-]`, for which the Potency entry is “inactive” and the cell number change is 33.3%.
Regarding `CCOC(=O)Cn1c(=N)n(Cc2ccccc2F)c2ccccc21`, the Potency is 18.4 µM (active) and the cell number change amounted to -1.47%.
`COc1ccccc1-n1c(C)cc(SC)c(C(C)=O)c1=S`: the Potency result is “inactive”.
Regarding `COCCSc1nnc(NC(=O)C(C)(C)C)s1`, the Potency result is “inactive” and the cell number change is -0.0656%.
For `Cc1cc(C)nc(NS(=O)(=O)c2ccc(NC(=O)CN3C(=O)c4ccccc4C3=O)cc2)n1`, in that order: 6.51 µM (active) and -6.03%.
For `Cc1c(C(=O)N2CCN(CCc3ccccn3)CC2)oc2ccc(F)cc12`, in that order: “inactive” and 0.99%.
The corresponding values for `Cc1nc(C)c(C(=O)NCc2ccccc2Cl)o1` are 8.2 µM (active) and -27.9%.
